Assay outcomes: PubChem BioAssay, National Center for Advancing Translational Sciences (NCATS)
DT40 TDP1 CPT: DT40-hTDP1 cell growth loss with CPT; chicken DT40 Tdp1-/-;hTDP1 cells + 20 nM CPT, ATP luminescence, 48 h; Potency, µM (series often up to 46.2 µM), without a hit: top-dose activity change, negative = growth inhibition, most hits filed as inhibitors; 420,000 compounds, 12% hits; AID 686979; further: potency means the concentration at half of the fitted maximal effect; nearly all actives have a fitted effect of over 55% in size
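Chicken DT40 Tdp1-/- cells complemented with human TDP1, 400 cells/well, exposed to compounds plus 20 nM camptothecin for at least 48 h at 37 C; viability read as ATP content by CellTiter-Glo luminescence.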
HT1080-NT tox: kills 2HG-producing HT-1080-NT fibrosarcoma cells | HT-1080-NT fibrosarcoma viability, CellTiter-Glo ATP luminescence, 48 h | Potency, µM (titrated, usually from 46.1 µM), for inactives: at the top dose activity, negative = less viability, hits mostly cytotoxic | 360,000 compounds, 1.6% hits | AID 686970;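 further: NT is the 2HG producing partner of a matched IDH1 knockdown line; potency means the concentration at half of the fitted maximal effect; 0% = DMSO-treated cells and -100% = media-only wells without cells; nearly all actives have a fitted effect of over 55% in size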
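HT-1080-NT fibrosarcoma cells (2HG-overproducing), 750 cells/well in RPMI with 5% FBS, dosed after 2 h and incubated 48 h at 37C. CellTiter-Glo luminescence normalized to DMSO and no-cell wells; concentration-response curves fitted and classed.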
HT1080 IDH1KD tx: HT-1080 IDH1 knockdown cell toxicity (counter line); AID 686971; 360,000 compounds, 2% hits; Potency, µM (titrated, usually from 46.1 µM), without a hit: at the top dose activity, negative = toxicity, most hits filed as cytotoxic; HT-1080 IDH1 knockdown viability, ATP luminescence, 48 h;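 further: potency means the concentration at half of the fitted maximal effect; 0% = DMSO wells and -100% = cell-free medium wells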
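Using the IDH1-knockdown HT-1080 line run in the same batch and compound series as the NT line, viability after 48 h at 37 °C was determined by CellTiter-Glo luminescence and expressed as % activity.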
TDP1 cell noCPT: qHTS for Inhibitors of human tyrosyl-DNA phosphodiesterase 1 (TDP1): qHTS in cells in absence of CPT. DT40 Tdp1-/- hTDP1 cells, no CPT, ATP luminescence, 48 h. Potency, µM (series often up to 46.2 µM), inactives show at the top dose activity change, negative = growth inhibition, hits mostly inhibitors. 420,000 compounds, 15% hits; further: potency means the concentration at half of the fitted maximal effect; nearly all actives have a fitted effect of over 55% in size
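Luminescent ATP content (CellTiter-Glo) served as the growth readout. Knockout chicken DT40 cells expressing human TDP1 were exposed to compounds without camptothecin for a minimum 48 hr at 37 °C.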
IL-1B inflam inh: blocks inflammasome-driven IL-1 beta release; THP-1 LPS/ATP IL-1B secretion, AlphaLISA, 16 h; stronger effect = lower value; activity change, % at 57.5 µM; 360,000 compounds, 4.7% hits; AID 743279; in the data active means activity change below about -50%; inconclusive means mostly about -30% to -49%
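Secreted IL-1B measured by AlphaLISA bead assay after 16 h compound exposure of THP-1 cells; compounds (final up to 57.5 uM) added 1 h before LPS (250 ng/mL) and ATP (1.25 mM) stimulation; lower signal means less secretion.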
Numbers without * were called inactive; i = inactive; ? = inconclusive; nt = not tested or not shown; [ ] = remark or other dose. Compounds with a hit are over-represented: about 19% of the library has one in this group of screens. Unless noted, the call rests on the fitted dose curve; in most records, active means well fitted curve in the direction sought with a large enough effect; inconclusive means small, poorly fitted or top-dose-only effect, or another doubt; inactive means no such curve, though single readings can be large; an effect the other way counts as inactive or inconclusive. Unless noted, on the % scale 0 is the no-effect control and ±100 the full control effect.

SMILES | DT40 TDP1 CPT | HT1080-NT tox | HT1080 IDH1KD tx | TDP1 cell noCPT | IL-1B inflam inh
O=C(c1cnc2ccccc2n1)N1CCN(c2ccc(C(F)(F)F)cn2)CC1 | -19% | 4% | 0% | -20% | 45
COCC(C)n1c(C)cc(C(=O)COC(=O)/C=C/c2cccc(F)c2)c1C (stereo unspecified) | ? | -10% | -1% | ? | -8
CN1C(=O)[C@H]2[C@@H](c3ccc(C(F)(F)F)cc3)N[C@]3(CCCN(Cc4ccc(Cl)cc4)C3=O)[C@H]2C1=O | 1% | 10% | 12% | 16µM* | 11
O=[N+]([O-])c1ccc2nc[nH]c2c1 | 0% | 0% | 1% | -20% | -10
CC(=O)c1ccc(Nc2cc(C)nc3c(C)cc(C)cc23)cc1 | 4.6µM* | 9.2µM* | 8.2µM* | 4.6µM* | -95*
CCOC(=O)C1=CN(Cc2ccc(OC)cc2)C=C(C(=O)OCC)C1c1cccs1 | ? | -4% | 1% | ? | -64*
Cc1nc2ccc(C(=O)N3CCOc4ccc(CN5CCOCC5)cc4C3)cc2nc1C | -5%[9.04 µM] | nt | nt | -3% | nt
O=C(Nc1cccc(S(=O)(=O)N2CCCCCC2)c1)c1cncc(Br)c1 | -25% | -2% | -1% | ? | ?
Brc1ccccc1Cn1c(-c2cscn2)nc2ccccc21 | 23µM* | -2% | ? | ? | -6
O=C(NCCO)C(=O)NCC1OCCCN1S(=O)(=O)c1ccc2c(c1)OCCO2 (stereo unspecified) | -1% | 12% | 10% | -9% | 4
Cc1ccc(C)c(NC(=O)Cn2c(=O)n(Cc3ccc4c(c3)OCO4)c(=O)c3ccc(C(=O)NC4CCCCC4)cc32)c1 | 2.6µM* | nt | nt | ? | nt
CCN1CCN(CC(=O)Nc2cc(C(F)(F)F)ccc2OCCOC)CC1 | -13% | -3% | 6% | -28% | -4
C=C1[C@@H](O)[C@H](Cc2ccccc2)N(Cc2ccccc2Br)S1(=O)=O | 21µM* | ? | 23µM* | 18µM* | -102*
COc1ccc(NC(=O)c2ccc(Cc3ccc(C)cc3)o2)cc1 | ? | -1% | -8% | ? | -6
COc1ccc(/C=N/N2CCN(c3ccc(Cl)cc3)CC2)cc1 | 12% | 26% | ? | -2% | 1
C[C@H](c1ccccc1)N1C[C@@H](COCc2ccccc2)Oc2cc(N3CC[C@H](O)C3)ccc2S1(=O)=O | ? | ? | ? | 16µM* | -1
CC(c1ccco1)N(C(=O)c1ccccc1F)c1ccccn1 (stereo unspecified) | 11% | 6% | 14% | -7% | 3
C=CCOc1ccc(/C=N/NC(=O)c2c(C)nc3ccc(Cl)cn23)cc1 | 24% | 12% | 3% | ? | 34
CC(C)C(c1nnnn1Cc1ccc2c(c1)OCO2)N1CCN(c2ccccc2)CC1 (stereo unspecified) | -15% | 8% | 7% | 21µM* | 17
CC(C)=CC(=O)Nc1cccc(S(=O)(=O)NC2=NCCCCC2)c1 | -8% | 12% | 2% | -11% | -3
CCCCCCCCNc1nc(Cl)nc(NCCN2CCOCC2)n1 | -11% | 4% | 7% | -9% | -4
N#C/C(=C\c1ccc([N+](=O)[O-])cc1)c1ccccn1 | ? | 0% | -6% | 23µM* | -73*
CC(=O)N1CCN(C(=O)c2cccc(S(=O)(=O)N3c4ccccc4CC3C)c2)CC1 (stereo unspecified) | -9% | 2% | -4% | -26% | 34
O=C(COC(=O)C1CC2CCCC(C1)C2=O)NNC(=O)c1ccc([N+](=O)[O-])cc1 (stereo unspecified) | -12% | -2% | -4% | -2% | -7
COc1ccc(S(=O)(=O)N2CCCCCC2)cc1C(=O)Nc1ccc(C)cn1 | -5% | 11% | 5% | ? | -11
SMILES | DT40 TDP1 CPT | HT1080-NT tox | HT1080 IDH1KD tx | TDP1 cell noCPT | IL-1B inflam inh
CCCCNC(=O)C1(C)CCCCN1C(=O)c1ccc2c(c1)C(C)(C)CCC2(C)C (stereo unspecified) | 3.7µM* | ? | ? | 2.1µM* | -5
COC(=O)c1sc2nc(-c3ccco3)ccc2c1N | -16% | 11% | 8% | ? | 9
CCCC[C@@H](CNC)NC[C@H](NCCCCC1CCCCC1)C(C)C | 6.5µM* | ? | ? | 5.2µM* | ?
CC(C)c1ccc(S(=O)(=O)N2CCN(C(C)C(=O)Nc3ccccc3-c3ccccc3)CC2)cc1 (stereo unspecified) | 18µM* | 14% | 12% | ? | 0
CC(=O)c1ccc(NS(=O)(=O)c2ccc3[nH]c4c(c3c2)CCCC4)cc1 | -4% | nt | nt | -26% | nt
CCOc1cc(CNCCSc2nnnn2C)cc(Cl)c1OCc1ccc(Cl)cc1 | 13µM* | nt | nt | 13µM* | nt
COc1ccc(C(=O)NCCc2c[nH]c3ccc(OC)cc23)cc1 | 3% | 20% | 25% | -19% | -10
COc1ccc(C2c3ccc4ccccc4c3Oc3ncn(CCN4CCOCC4)c(=N)c32)cc1 (stereo unspecified) | 23µM* | ? | ? | ? | -79*
CC(C)(C)OC(=O)Nc1ncnc2c1ncn2C1OC(CO)C2OC(C)(C)OC21 (stereo unspecified) | 12% | 0% | -1% | -18% | 1
CCOC(=O)N/N=C\c1ccccc1OC/C=C/c1ccccc1 | ? | ? | ? | ? | -11
COCCCN1C(=O)C(CC(=O)NC2CCCCC2)CC(C(=O)N2CCCCCC2)=C1C (stereo unspecified) | 18% | -15% | -6% | 13% | nt
Cc1ccc(-c2cn3c(n2)sc2cc(C(=O)NCCCN4CCCCC4)ccc23)cc1 | 1.3µM* | nt | nt | 1.3µM* | nt
Cc1nc(C(=O)NCCCO)cc2c1[nH]c1ccccc12 | ? | 4% | 21% | ? | -8
CC(C)Oc1cc(F)ccc1-c1cc(C(=O)NCCc2ccncc2)[nH]n1 | 18µM* | 2% | 23% | ? | -9
COC(=O)c1c(NC(=O)c2nc(SC)ncc2Cl)sc2c1CCCC2 | 1% | nt | nt | 11% | nt
O=C(Nc1cccc(Cl)c1Cl)c1csc([C@@H]2O[C@H](CO)[C@@H](O)[C@H]2O)n1 | 23µM* | 19% | 27% | ? | 25
O=C(COC(=O)c1nc(Cl)c(Cl)c(Cl)c1Cl)c1ccc[nH]1 | ? | 1% | -1% | ? | -103*
O=C1NC[C@@H](CCCCN2C[C@H](Cc3ccccc3)N(Cc3ccccc3)C(=O)C2=O)N(Cc2ccccc2)C1=O | -8% | 0% | 9% | -7% | 4
Nc1nccc(-c2nn(-c3ccc(Cl)cc3)ccc2=O)n1 | -11% | 6% | 1% | -15% | 3
